# Source: PubChem BioAssay (EPA / NIEHS)
# Records with an inconclusive call do not appear. Calls of active or inactive are those of the source. How the source made its calls: active means hit-call score of the fitted dose curve at least 0.9, where 1 is the maximum; inconclusive means response in the unintended direction; inactive means score below 0.9.
# Assays:
# [1] = biological target: Androgen receptor (Homo sapiens) (UniProt P10275); assay: ATG_AR_TRANS: Attagene TRANS-FACTORIAL HepG2 Assay for human Androgen Receptor (AR) (AID 2282973); conditions: HepG2 Attagene TRANS-FACTORIAL AR reporter transcription
# Method in brief: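 HepG2 cells transiently transfected with multiplexed GAL4-UAS reporter units and chimeric NR-Gal4 fusion; 24 h compound exposure. Reporter mRNA measured by RT-PCR, 6-FAM labelling, HpaI digestion and capillary electrophoresis; gain-of-signal fitted relative to DMSO baseline.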
# [2] = biological target: human Protein Tyrosine Phosphatase Receptor Type C (PTPRC), PTPRC (gene 5788) (UniProt P08575); assay: NVS_ENZ_hPTPRC: NovaScreen (NVS) Enzymatic Assay for human Protein Tyrosine Phosphatase Receptor Type C (PTPRC) (AID 2283212)
# Method in brief: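 Yeast-extracted human PTPRC used in a cell-free colorimetric enzyme activity read-out, 1 h after dosing. Primary screen in duplicate at 25 uM; actives rerun in concentration-response up to 50 uM, DMSO as baseline.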
# [3] = biological target: human Phosphatase and Tensin Homolog (PTEN), PTEN (gene 5728) (UniProt P60484); assay: NVS_ENZ_hPTEN: NovaScreen (NVS) Enzymatic Assay for human Phosphatase and Tensin Homolog (PTEN) (AID 2283203)
# Method in brief: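 Cell-free recombinant human PTEN with fluorescent substrate; product separated by electrophoretic mobility shift and read by fluorescence 1 h after dosing. Primary screen in duplicate at 25 uM, actives followed in concentration series versus DMSO.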
# [4] = biological target: rat Monoamine Oxidase, MAO-B, Peripheral (MAOBP), Maob (gene 25750) (UniProt P19643); assay: NVS_ENZ_rMAOBP: NovaScreen (NVS) Enzymatic Assay for rat Monoamine Oxidase, MAO-B, Peripheral (MAOBP) (AID 2283242)
# [5] = tested on: rat Monoamine Oxidase, MAO-A, Peripheral (MAOAP), gene 29253; assay: NVS_ENZ_rMAOAP: NovaScreen (NVS) Enzymatic Assay for rat Monoamine Oxidase, MAO-A, Peripheral (MAOAP) (AID 2283237)
# Method in brief: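 Rat liver mitochondrial membranes served as the MAO-A source, with enzyme activity measured by radiometric scintillation counting 1.17 hours after dosing. Loss of signal was fitted against DMSO; primary screen used 25 uM in duplicate, follow-up used concentration series.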
# [6] = biological target: human Raf-1 Proto-Oncogene, serine/threonine Kinase (RAF1), RAF1 (gene 5894) (UniProt P04049); assay: NVS_ENZ_hRAF1: NovaScreen (NVS) Enzymatic Assay for human Raf-1 Proto-Oncogene, serine/threonine Kinase (RAF1) (AID 2283216)
# Method in brief: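 Cell-free recombinant kinase with specific fluorescent substrate, product separated by electrophoretic mobility shift; read 1 h after dosing. Primary screen at 25 uM in duplicate; hits then run in concentration-response up to 50 uM, fitted as loss of signal versus DMSO.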
# [7] = biological target: rat Acetylcholinesterase (AChE), Ache (gene 83817) (UniProt P37136); assay: NVS_ENZ_rAChE: NovaScreen (NVS) Enzymatic Assay for rat Acetylcholinesterase (AChE) (AID 2283233)
# Method in brief: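 Rat brain membrane acetylcholinesterase activity measured colorimetrically 0.33 h after compound addition, loss of signal relative to DMSO. Primary screen in duplicate at 25 uM; actives re-run as concentration-response with 50 uM top concentration.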
# [8] = tested on: rat Monoamine Oxidase, MAO-A, Central (MAOAC), gene 29253; assay: NVS_ENZ_rMAOAC: NovaScreen (NVS) Enzymatic Assay for rat Monoamine Oxidase, MAO-A, Central (MAOAC) (AID 2283243);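 further: potency refers to inhibition seen as signal drop below DMSO baseline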
# Method in brief: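 Inhibition of rat brain-derived MAO-A was read by scintillation counting after 1.5 h exposure. Compounds screened first at 25 uM in duplicate, then in dose series if active.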
# [9] = biological target: human MET Proto-Oncogene, Receptor Tyrosine Kinase (MET), MET (gene 4233) (UniProt P08581); assay: NVS_ENZ_hMet: NovaScreen (NVS) Enzymatic Assay for human MET Proto-Oncogene, Receptor Tyrosine Kinase (MET) (AID 2283180)
# Method in brief: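 Cell-free MET kinase assay using recombinant protein and fluorescent substrate, with mobility-shift separation; read 1 h after dosing. Primary duplicate at 25 uM; actives in singleton concentration-response to 50 uM maximum. Signal loss versus DMSO.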
# [10] = tested on: guinea pig Atrionatriuretic Peptide Receptor A (ANPA), gene 100135578; assay: NVS_GPCR_gANPA: NovaScreen (NVS) G Protein-Coupled Receptor Assay for guinea pig Atrionatriuretic Peptide Receptor A (ANPA) (AID 2283291)
# Method in brief: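 Radioligand binding to guinea pig cerebellar membranes was measured after 1 h by filter-based scintillation counting. Chemicals were tested in duplicate at 25 uM, with hits run in concentration-response to a maximum of 50 uM. Binding loss was fitted against DMSO.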
# [11] = biological target: bovine Gamma-Aminobutyric Acid Type A Receptor BDZ, alpha 1 site (GABARa1), GABRA1 (gene 780973) (UniProt P08219); assay: NVS_LGIC_bGABARa1: NovaScreen (NVS) Ligand-Gated Ion Channel Assay for bovine Gamma-Aminobutyric Acid Type A Receptor BDZ, alpha 1 site (GABARa1) (AID 2283321)
# Method in brief: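 Radioligand competition binding on bovine cortical membranes, 0.75 h, filter-based scintillation counting. Primary single concentration 25 uM in duplicate; actives rerun in concentration-response to 50 uM max. Loss of signal fitted versus DMSO.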
# [12] = biological target: rat Oxytocin Receptor (OXT), Oxtr (gene 25342) (UniProt P70536); assay: NVS_GPCR_rOXT: NovaScreen (NVS) G Protein-Coupled Receptor Assay for rat Oxytocin Receptor (OXT) (AID 2283330)
# Method in brief: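 Radioligand displacement on rat uterine membranes, 1 h incubation, filter-based scintillation counting. Chemicals were screened in duplicate at 25 uM, and those passing threshold were retested in concentration-response up to 50 uM. Loss of binding was fitted versus DMSO.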
# [13] = biological target: Norway rat Vesicular Monoamine Transporter (VMAT2), neurotransmitter transporter, Slc18a2 (gene 25549) (UniProt Q01827); assay: NVS_TR_rVMAT2: NovaScreen (NVS) Transporter Assay for Norway rat Vesicular Monoamine Transporter (VMAT2), neurotransmitter transporter (AID 2283376);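 further: actives lower the bound radioligand signal below the DMSO level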
# Method in brief: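 Tissue: rat forebrain extract. Format: competitive radioligand binding, cell-free. Timepoint: 1 h. Readout: filter radiodetection/scintillation. Screen: 25 uM in duplicate, then concentration series for actives. Baseline: DMSO.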
# [14] = biological target: Voltage-dependent N-type calcium channel subunit alpha-1B (Rattus norvegicus) (UniProt Q02294); assay: NVS_IC_rCaChN: NovaScreen (NVS) Ion Channel Assay for rat Calcium Channel, Type N (CaChN) (AID 2283317)
# [15] = biological target: rat Monoamine Oxidase, MAO-B, Central (MAOBC), Maob (gene 25750) (UniProt P19643); assay: NVS_ENZ_rMAOBC: NovaScreen (NVS) Enzymatic Assay for rat Monoamine Oxidase, MAO-B, Central (MAOBC) (AID 2283238)
# Method in brief: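 Compounds were first tested in duplicate at 25 uM against MAO-B from rat brain tissue; those passing the inhibition threshold were retested in concentration series up to 50 uM. Radiodetection by scintillation counting at 1.17 h, analysed against DMSO baseline.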
# [16] = biological target: human Matrix Metalloproteinase-1 (MMP1), MMP1 (gene 4312) (UniProt P03956); assay: NVS_ENZ_hMMP1: NovaScreen (NVS) Enzymatic Assay for human Matrix Metalloproteinase-1 (MMP1) (AID 2283181)
# Method in brief: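 Human MMP1 enzyme activity measured by fluorescence 1 h after dosing, cell-free, with a specific substrate. Screened in duplicate at 25 uM; hits (e.g. 30% inhibition) run in concentration-response up to 50 uM; loss of signal versus DMSO.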
# Chain of rat Monoamine Oxidase, MAO-B, Peripheral (MAOBP), Maob (gene 25750) (P19643 whole entry, looked up): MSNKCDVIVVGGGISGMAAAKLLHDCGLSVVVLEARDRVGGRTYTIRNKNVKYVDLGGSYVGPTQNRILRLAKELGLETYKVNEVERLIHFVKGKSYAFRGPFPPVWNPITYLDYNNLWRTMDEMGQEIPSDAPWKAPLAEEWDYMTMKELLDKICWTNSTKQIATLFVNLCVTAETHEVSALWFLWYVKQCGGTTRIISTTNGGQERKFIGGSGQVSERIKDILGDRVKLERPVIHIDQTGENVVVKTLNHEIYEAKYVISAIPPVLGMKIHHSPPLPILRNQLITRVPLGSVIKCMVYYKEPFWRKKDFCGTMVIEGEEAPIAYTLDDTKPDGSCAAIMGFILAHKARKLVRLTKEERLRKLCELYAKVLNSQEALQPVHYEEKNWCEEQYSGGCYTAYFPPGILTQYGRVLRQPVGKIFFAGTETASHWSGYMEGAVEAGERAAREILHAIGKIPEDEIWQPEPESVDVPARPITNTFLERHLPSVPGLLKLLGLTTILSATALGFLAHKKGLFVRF
# Chain of human Phosphatase and Tensin Homolog (PTEN), PTEN (gene 5728) (P60484 whole entry, looked up): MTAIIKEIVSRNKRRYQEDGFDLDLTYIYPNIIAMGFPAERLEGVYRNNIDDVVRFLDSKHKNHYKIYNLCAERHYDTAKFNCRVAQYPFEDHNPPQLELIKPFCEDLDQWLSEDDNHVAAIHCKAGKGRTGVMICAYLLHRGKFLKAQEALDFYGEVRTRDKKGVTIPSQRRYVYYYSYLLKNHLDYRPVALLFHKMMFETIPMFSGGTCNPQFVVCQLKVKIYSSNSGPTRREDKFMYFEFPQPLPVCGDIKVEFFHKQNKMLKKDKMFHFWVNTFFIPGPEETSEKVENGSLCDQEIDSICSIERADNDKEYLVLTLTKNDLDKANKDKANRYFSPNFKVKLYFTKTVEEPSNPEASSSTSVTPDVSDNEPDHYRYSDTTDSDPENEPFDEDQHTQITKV
# Chain of Androgen receptor (Homo sapiens) (P10275 whole entry, looked up, the tested form may be a part): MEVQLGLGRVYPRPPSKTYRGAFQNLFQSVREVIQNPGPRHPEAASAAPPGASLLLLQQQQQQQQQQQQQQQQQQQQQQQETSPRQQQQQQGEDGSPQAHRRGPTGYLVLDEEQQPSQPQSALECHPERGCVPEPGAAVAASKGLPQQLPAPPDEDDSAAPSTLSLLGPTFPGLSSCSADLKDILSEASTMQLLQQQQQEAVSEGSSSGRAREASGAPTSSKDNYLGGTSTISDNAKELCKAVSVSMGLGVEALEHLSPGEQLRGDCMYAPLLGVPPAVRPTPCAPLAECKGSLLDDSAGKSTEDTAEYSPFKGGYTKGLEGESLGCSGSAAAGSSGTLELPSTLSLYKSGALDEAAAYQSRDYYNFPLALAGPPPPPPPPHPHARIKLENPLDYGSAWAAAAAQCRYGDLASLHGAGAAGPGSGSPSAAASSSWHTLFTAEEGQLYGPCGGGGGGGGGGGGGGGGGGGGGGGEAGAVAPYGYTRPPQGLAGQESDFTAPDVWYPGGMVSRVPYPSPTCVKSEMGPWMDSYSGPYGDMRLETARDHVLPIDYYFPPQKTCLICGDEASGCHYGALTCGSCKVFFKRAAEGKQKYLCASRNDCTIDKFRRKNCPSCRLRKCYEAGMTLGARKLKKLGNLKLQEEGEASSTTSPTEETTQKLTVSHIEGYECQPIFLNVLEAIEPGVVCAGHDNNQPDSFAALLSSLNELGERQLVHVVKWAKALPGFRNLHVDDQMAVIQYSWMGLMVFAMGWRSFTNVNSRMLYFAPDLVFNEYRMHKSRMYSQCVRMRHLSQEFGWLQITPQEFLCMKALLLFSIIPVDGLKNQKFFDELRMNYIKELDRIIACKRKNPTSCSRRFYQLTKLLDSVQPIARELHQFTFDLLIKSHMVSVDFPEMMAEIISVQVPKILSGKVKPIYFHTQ
# Chain of Norway rat Vesicular Monoamine Transporter (VMAT2), neurotransmitter transporter, Slc18a2 (gene 25549) (Q01827 whole entry, looked up): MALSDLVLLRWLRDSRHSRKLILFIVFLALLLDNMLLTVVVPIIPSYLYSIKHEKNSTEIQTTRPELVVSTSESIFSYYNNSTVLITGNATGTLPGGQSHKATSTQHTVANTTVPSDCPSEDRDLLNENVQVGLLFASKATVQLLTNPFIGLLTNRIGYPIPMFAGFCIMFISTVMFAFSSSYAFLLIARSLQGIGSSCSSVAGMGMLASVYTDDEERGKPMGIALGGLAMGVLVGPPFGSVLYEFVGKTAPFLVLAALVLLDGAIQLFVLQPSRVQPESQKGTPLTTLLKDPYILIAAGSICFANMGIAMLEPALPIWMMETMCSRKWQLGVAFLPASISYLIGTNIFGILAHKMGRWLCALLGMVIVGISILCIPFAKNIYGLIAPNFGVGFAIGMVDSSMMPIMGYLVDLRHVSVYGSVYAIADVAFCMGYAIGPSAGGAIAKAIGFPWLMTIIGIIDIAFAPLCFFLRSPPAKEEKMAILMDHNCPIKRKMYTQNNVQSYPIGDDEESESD
# Chain of human Protein Tyrosine Phosphatase Receptor Type C (PTPRC), PTPRC (gene 5788) (P08575 whole entry, looked up): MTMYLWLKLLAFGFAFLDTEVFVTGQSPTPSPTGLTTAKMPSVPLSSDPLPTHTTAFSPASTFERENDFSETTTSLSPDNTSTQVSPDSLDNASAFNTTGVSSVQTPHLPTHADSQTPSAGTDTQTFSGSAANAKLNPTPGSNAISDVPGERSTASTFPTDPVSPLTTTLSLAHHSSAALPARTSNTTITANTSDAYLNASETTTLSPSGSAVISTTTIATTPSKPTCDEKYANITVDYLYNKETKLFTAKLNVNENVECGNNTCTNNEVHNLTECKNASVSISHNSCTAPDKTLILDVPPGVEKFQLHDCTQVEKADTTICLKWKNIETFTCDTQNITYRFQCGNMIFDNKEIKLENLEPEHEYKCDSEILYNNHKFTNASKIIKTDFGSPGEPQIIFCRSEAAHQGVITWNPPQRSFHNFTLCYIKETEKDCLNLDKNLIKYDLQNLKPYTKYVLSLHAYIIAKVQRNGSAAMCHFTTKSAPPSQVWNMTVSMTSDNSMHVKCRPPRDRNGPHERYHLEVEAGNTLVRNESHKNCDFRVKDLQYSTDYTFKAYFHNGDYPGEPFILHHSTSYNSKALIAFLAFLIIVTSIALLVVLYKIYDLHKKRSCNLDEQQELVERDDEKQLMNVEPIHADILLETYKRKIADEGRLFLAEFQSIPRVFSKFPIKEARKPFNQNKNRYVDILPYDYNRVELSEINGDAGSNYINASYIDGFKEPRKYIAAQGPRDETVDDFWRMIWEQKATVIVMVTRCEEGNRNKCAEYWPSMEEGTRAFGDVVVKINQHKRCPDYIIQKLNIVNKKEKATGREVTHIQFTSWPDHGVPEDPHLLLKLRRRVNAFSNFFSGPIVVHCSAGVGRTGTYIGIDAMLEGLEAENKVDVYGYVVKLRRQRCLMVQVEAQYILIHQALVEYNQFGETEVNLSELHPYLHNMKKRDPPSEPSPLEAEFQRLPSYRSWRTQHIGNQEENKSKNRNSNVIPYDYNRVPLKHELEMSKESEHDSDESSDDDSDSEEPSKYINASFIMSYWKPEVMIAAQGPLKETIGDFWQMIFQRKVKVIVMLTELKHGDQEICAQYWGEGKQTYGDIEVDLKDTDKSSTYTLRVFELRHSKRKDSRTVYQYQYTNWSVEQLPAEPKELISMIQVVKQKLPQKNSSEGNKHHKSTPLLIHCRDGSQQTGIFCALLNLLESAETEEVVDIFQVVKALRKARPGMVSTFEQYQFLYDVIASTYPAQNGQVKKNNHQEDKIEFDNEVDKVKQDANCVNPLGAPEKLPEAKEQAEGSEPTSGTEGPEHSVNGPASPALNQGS
# Chain of rat Acetylcholinesterase (AChE), Ache (gene 83817) (P37136 whole entry, looked up): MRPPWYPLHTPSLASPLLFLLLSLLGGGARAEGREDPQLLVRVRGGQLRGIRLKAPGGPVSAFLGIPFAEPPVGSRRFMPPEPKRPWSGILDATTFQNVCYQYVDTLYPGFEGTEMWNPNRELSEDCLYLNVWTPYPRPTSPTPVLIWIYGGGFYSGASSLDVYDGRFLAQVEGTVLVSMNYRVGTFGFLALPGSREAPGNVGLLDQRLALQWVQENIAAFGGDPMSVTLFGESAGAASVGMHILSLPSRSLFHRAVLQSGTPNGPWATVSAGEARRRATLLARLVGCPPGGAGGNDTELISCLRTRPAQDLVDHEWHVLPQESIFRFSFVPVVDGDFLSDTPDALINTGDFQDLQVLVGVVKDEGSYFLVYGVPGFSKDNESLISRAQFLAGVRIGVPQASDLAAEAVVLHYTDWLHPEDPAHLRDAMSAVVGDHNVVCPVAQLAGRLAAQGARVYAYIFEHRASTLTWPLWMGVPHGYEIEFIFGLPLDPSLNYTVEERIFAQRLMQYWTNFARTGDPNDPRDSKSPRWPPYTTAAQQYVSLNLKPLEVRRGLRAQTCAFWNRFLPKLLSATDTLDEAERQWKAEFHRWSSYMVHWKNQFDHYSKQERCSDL
# Chain of rat Monoamine Oxidase, MAO-B, Central (MAOBC), Maob (gene 25750) (P19643 whole entry, looked up): as the sequence (P19643 whole entry, looked up) above
# Chain of human Matrix Metalloproteinase-1 (MMP1), MMP1 (gene 4312) (P03956 whole entry, looked up): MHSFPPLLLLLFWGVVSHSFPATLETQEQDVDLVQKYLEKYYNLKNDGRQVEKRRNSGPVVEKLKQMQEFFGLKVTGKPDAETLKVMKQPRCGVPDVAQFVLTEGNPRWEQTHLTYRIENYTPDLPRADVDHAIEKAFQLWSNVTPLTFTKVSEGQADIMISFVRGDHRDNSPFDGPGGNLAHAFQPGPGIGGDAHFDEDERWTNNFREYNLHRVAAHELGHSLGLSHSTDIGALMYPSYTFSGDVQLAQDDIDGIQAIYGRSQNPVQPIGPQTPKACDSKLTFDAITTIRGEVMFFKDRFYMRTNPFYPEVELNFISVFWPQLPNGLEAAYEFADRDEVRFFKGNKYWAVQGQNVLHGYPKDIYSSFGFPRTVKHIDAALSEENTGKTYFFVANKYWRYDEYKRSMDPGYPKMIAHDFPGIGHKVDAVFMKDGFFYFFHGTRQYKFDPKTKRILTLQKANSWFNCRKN
smiles,measurement,setting,value
Cc1cccc([N+](=O)[O-])c1C,outcome,[1],inactive
same,outcome,[2],inactive
CCc1cccc(CC)c1,outcome,[1],inactive
same,outcome,[3],inactive
O=c1c(-c2ccc(O)cc2)coc2cc(O)ccc12,outcome,[1],inactive
same,outcome,[4],inactive
CCCCCCc1ccc(O)cc1O,outcome,[1],inactive
same,AC50,[5],25 µM (active)
C#CC(O)C(CC)CCCC (stereo not given),outcome,[1],inactive
same,outcome,[6],inactive
O=S1(=O)CC(Cl)(Cl)C(Cl)(Cl)C1,outcome,[1],inactive
same,AC50,[7],26.1 µM (active)
same,outcome,[8],inactive
CCOC=C(C(=O)OCC)C(=O)OCC,outcome,[1],inactive
same,outcome,[3],inactive
O[Si](c1ccccc1)(c1ccccc1)c1ccccc1,outcome,[1],inactive
same,AC50,[3],10.6 µM (active)
Cn1c(=O)[nH]c2ncn(C)c2c1=O,outcome,[1],inactive
same,AC50,[8],34.9 µM (active)
OCCCc1cccnc1,outcome,[1],inactive
same,outcome,[3],inactive
Fc1ccccc1[C@@H](F)COC1CCC(Nc2ncnc3[nH]ncc23)CC1 (stereo not given in full),outcome,[1],inactive
same,outcome,[9],inactive
same,AC50,[4],7.67 µM (active)
CC1(C)[C@H](C(=O)OCc2cccc(Oc3ccccc3)c2)[C@@H]1C=C(Cl)Cl,outcome,[1],inactive
same,AC50,[3],15.7 µM (active)
CC=CC(=O)C1=C(C)C=CCC1(C)C,outcome,[1],inactive
same,outcome,[3],inactive
CN(C[C@@H](CC[N+]12CCC(C3CCCCC3)(CC1)CC2)c1ccc(Cl)c(Cl)c1)C(=O)c1cc(C(F)(F)F)cc(C(F)(F)F)c1,outcome,[1],inactive
same,AC50,[3],16.2 µM (active)
same,outcome,[2],inactive
same,AC50,[10],42.3 µM (active)
same,outcome,[11],inactive
same,AC50,[12],16.5 µM (active)
Clc1cc(Cl)c(-c2c(Cl)c(Cl)cc(Cl)c2Cl)cc1Cl,outcome,[1],inactive
same,AC50,[3],12.5 µM (active)
CCc1cccc(C)c1N(C(=O)CS(=O)(=O)O)C(C)COC (stereo not given),outcome,[1],inactive
same,outcome,[3],inactive
CCN(CCC#N)c1ccc(N=Nc2ccc([N+](=O)[O-])cc2)cc1,outcome,[1],inactive
same,outcome,[3],inactive
same,outcome,[13],inactive
CCCCCCCCC(C)=O,outcome,[1],inactive
same,outcome,[3],inactive
same,outcome,[13],inactive
CN[C@H]1CC[C@@H](c2ccc(Cl)c(Cl)c2)c2ccc(S(N)(=O)=O)cc21,outcome,[1],inactive
same,AC50,[7],25 µM (active)
same,outcome,[14],inactive
Oc1ccc2ccccc2c1,outcome,[1],inactive
same,AC50,[15],14.4 µM (active)
same,AC50,[4],13.3 µM (active)
same,AC50,[8],10.2 µM (active)
O=C(NS(=O)(=O)/C=C/c1cccs1)c1ccc(F)cc1Br,outcome,[1],inactive
same,outcome,[4],inactive
Clc1cccc(Cl)n1,outcome,[1],inactive
same,outcome,[8],inactive
OCCCCl,outcome,[1],inactive
same,outcome,[3],inactive
COCCOCCOC,outcome,[1],inactive
same,outcome,[16],inactive
same,AC50,[5],39.7 µM (active)
O=[N+]([O-])c1ccc(CO)cc1,outcome,[1],inactive
same,outcome,[3],inactive
CCOC(=O)C1=NN(c2ccc(Cl)cc2Cl)C(C)(C(=O)OCC)C1 (stereo not given),outcome,[1],inactive
same,outcome,[3],inactive
same,AC50,[13],15.5 µM (active)
